The results in this text go back to ChEMBL document CHEMBL3988442, “University of Dundee, Small-Polar-MMV Screening Library” (2021).

Experiment [1] has as its target T1, Aspartate--tRNA(Asp/Asn) ligase (Mycobacterium tuberculosis (strain ATCC 25618 / H37Rv)) (UniProt P9WFW3). Also: in the data most compounds retested in dose-response had high values.
T1 sequence (whole entry): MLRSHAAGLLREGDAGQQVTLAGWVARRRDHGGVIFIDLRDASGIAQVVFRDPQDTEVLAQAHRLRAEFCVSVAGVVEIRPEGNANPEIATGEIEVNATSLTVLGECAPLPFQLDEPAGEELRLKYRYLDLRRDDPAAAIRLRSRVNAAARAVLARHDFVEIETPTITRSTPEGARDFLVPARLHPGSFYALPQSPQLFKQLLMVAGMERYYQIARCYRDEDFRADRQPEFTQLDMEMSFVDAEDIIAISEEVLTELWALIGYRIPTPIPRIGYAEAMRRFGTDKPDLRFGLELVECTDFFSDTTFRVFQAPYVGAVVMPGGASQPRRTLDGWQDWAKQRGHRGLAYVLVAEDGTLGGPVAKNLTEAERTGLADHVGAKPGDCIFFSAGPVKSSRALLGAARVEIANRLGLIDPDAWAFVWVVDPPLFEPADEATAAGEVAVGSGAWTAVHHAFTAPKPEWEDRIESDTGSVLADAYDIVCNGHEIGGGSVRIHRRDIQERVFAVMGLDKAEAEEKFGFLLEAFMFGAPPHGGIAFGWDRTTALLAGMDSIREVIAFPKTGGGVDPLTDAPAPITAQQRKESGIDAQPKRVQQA
The experiment in a line: Assay for Asp RNA synthetase-1 from Mycobacterium tuberculosis. The class given is functional. Also noted: scale not given: direction of the effect not stated beside the values. Conditions: 30 µM.

Experiment [2] addresses Shiga toxin 2 (Escherichia coli O157:H7) (UniProt P09385+P09386). The experiment in a line: E. coli 0.157:H7 Shiga Toxin SOP - stx2 screening assay. The class given is functional. Details: scale not given: direction of the effect not stated beside the values. As to conditions: 30 µM.

On to `CCO[C@@H]1CCN(C(=O)c2ccc[nH]2)[C@@H]1Cc1cnn(C)c1`, for which the Percent Effect is -1.78% in experiment [1] and 5.04% in experiment [2].

Turning to `CCn1cnnc1CNC(=O)N1CCN(c2nc(C)c(C)s2)CC1`, the Percent Effect in experiment [1] was -5.01%; in experiment [2], -22.1%.

On to `OCCn1cc(CN2CCN(CCOCC(F)(F)F)CC2)cn1`, for which the Percent Effect in experiment [1] was -3.85%; in experiment [2] it was 27.3%.

As to `Cc1cnc(N2C[C@H]3C[C@H](C(=O)N(C)C)[C@@H](C2)O3)nc1`, the figures for the Percent Effect in experiment [1] and in experiment [2] were 2.79% and -23.4%, respectively.

For `CCCS(=O)(=O)N1CCO[C@H]2[C@H](OCc3ccccn3)CC[C@@H]21`, the figures for the Percent Effect in experiment [1] and in experiment [2] were 3.5% and -8.66%, respectively.

For `Clc1ccc(OCCCN2CCN(c3cnccn3)CC2)cc1`, the Percent Effect in experiment [1] was 1.06%; in experiment [2], -6.97%.

In the case of `CCc1nc(C2CCCN2C(=O)c2ccoc2C)no1` (configuration not stated), the results for the Percent Effect in experiment [1] and in experiment [2] were 1.77% and -24%, respectively.

In the case of `Cc1n[nH]c(C(=O)NCc2ccnc(OCC(F)(F)F)c2)c1Br`, the values for the Percent Effect in experiment [1] and in experiment [2] were -3.15% and 9.67%, respectively.

Consider `COCc1ncn2c1CN(C(=O)C1CC=CC1)CC2`, for which the Percent Effect in experiment [1] came out at 1.48%; in experiment [2], 0.0561%.

As for `Cc1nc(C)c(C(=O)OCCNc2ncccc2C#N)s1`, the Percent Effect is 1.71% in experiment [1] and -15.1% in experiment [2].

Turning to `CC(=O)NCC1CCN(CC2CCOc3ccccc3C2)CC1` (configuration not stated), the results for the Percent Effect in experiment [1] and in experiment [2] were 1.5% and 1.04%, respectively.

As for `Cc1ccc(NC2CCN(C(=O)CCNS(C)(=O)=O)CC2)nn1`, the Percent Effect is -2.45% in experiment [1] and -0.275% in experiment [2].

For the molecule `COc1ccc(CNC(=O)N(Cc2ccc(F)cc2F)C2CC2)cn1`, the results for the Percent Effect in experiment [1] and in experiment [2] were -9.17% and -13%, respectively.

With `O=C(c1ccc[nH]1)N1CCc2c(COCC3CC3)cncc2C1`, the values for the Percent Effect in experiment [1] and in experiment [2] were -0.626% and 1.55%, respectively.

For the molecule `N#Cc1ncn(CC(=O)Nc2cc(Cl)ccc2F)n1`, the Percent Effect in experiment [1] is 9.55%; in experiment [2] it was -46.7%.

Consider `CC(C)c1n[nH]c(C2CN(C(=O)c3cccc4cn[nH]c34)CCO2)n1` (configuration not stated), for which the values for the Percent Effect in experiment [1] and in experiment [2] were 7.47% and 9.23%, respectively.

Regarding `CN(C)CCO[C@@H]1CC[C@H]2[C@H]1OCCN2C(=O)CCc1ccccc1`, the Percent Effect in experiment [1] is -1.17%; in experiment [2], -27.7%.

Take `CN(C)C(=O)C1(CCCc2ccncc2)CCCN1` (configuration not stated): the Percent Effect in experiment [1] is -0.998%; in experiment [2] it was 11.3%.

As to `O=C(Cc1ccccc1Cl)N1CCCC(n2cncn2)C1` (configuration not stated), the Percent Effect in experiment [1] is -1.83%; in experiment [2], -37.6%.

Turning to `COc1cc(CN(C(=O)Nc2cccnc2OC)C2CC2)ccc1O`, the Percent Effect in experiment [1] is -2.28%; in experiment [2] it was 11.9%.

Consider `CCCN1CCN(C(=O)c2cnccn2)[C@H]2CS(=O)(=O)C[C@H]21`, for which the Percent Effect in experiment [1] was -3.33%; in experiment [2], -11.3%.

On to `CN(C)C(=O)C1CCCN1CCCNC(=O)c1ccccc1F` (configuration not stated), for which the Percent Effect is 7.07% in experiment [1] and -18.5% in experiment [2].

For the molecule `CC(CN1CCN(C)CC1)NC(=O)c1cc(Cl)c2c(c1)OCO2` (configuration not stated), the figures for the Percent Effect in experiment [1] and in experiment [2] were 3.29% and -0.562%, respectively.

With `O=C([C@H]1CCCO1)N1CCCC2(CCN(Cc3ccncc3)C2=O)C1` (some centres not stated), the results for the Percent Effect in experiment [1] and in experiment [2] were 3.8% and -9.24%, respectively.

With `Cc1nnc2n1CCN(Cc1csc(CC(=O)N(C)C)n1)C2`, the Percent Effect amounted to 2.24% in experiment [1] and 5.11% in experiment [2].

Regarding `CNC(=O)c1cnc(/C=C/c2cc(OC)cc(OC)c2)s1`, the values for the Percent Effect in experiment [1] and in experiment [2] were 5.76% and -89.3%, respectively.

`CCc1cnc(N2CCC3(CC2)CN(c2cccnc2)C(=O)CO3)nc1`: the results for the Percent Effect in experiment [1] and in experiment [2] were 6.49% and -6.76%, respectively.

On to `CN(C)Cc1nc(C(C)(C)NC(=O)C2CC(=O)N(CC3CC3)C2)no1` (configuration not stated), for which the figures for the Percent Effect in experiment [1] and in experiment [2] were -5.01% and 25.1%, respectively.

`COc1cccc(-c2nc(CNCCn3cccn3)cs2)c1`: the Percent Effect in experiment [1] is -2.68%; in experiment [2], -60.9%.

Take `Cc1ccc(C(O)CNCc2c(C(C)C)nn(C)c2N(C)C)cc1` (configuration not stated): the Percent Effect in experiment [1] was -5.77%; in experiment [2], 10.4%.

`Fc1ccc(CN2CCCC(Cn3cncn3)C2)c2ncccc12` (configuration not stated): the Percent Effect in experiment [1] was 14.3%; in experiment [2] it was -38.7%.

For the molecule `COc1ccc2c(c1)C1(CCN(Cc3ccncc3)CC1)N(C)CC2`, the values for the Percent Effect in experiment [1] and in experiment [2] were 2.26% and -1.38%, respectively.

For the molecule `CC(C)(C)SCCCC(=O)N1CCC(Nc2cccnn2)CC1`, the Percent Effect is -1.23% in experiment [1] and -5.49% in experiment [2].

For `c1cnc(-c2nc(CN3CCOC(Cn4cncn4)C3)cs2)nc1` (configuration not stated), the Percent Effect is 9.26% in experiment [1] and 18.3% in experiment [2].

For the molecule `CCN(CC1CCOC1)C(=O)c1cccnc1N1CCOCC1` (configuration not stated), the Percent Effect in experiment [1] was -1.66%; in experiment [2], 25.6%.

Regarding `CC(C)c1nnc2n1CCN(Cc1csc(CC(=O)N(C)C)n1)C2`, the Percent Effect in experiment [1] is -7.04%; in experiment [2], 18.3%.

For `COc1cccc(-n2nnc(C(=O)N3CCN(C)CC3C)c2C)c1` (configuration not stated), the Percent Effect in experiment [1] is -2.92%; in experiment [2] it was -48.2%.

Consider `N#Cc1ccc(C(=O)N2CCn3c(Cn4cccn4)cnc3C2)cc1`, for which the Percent Effect in experiment [1] was 1.54%; in experiment [2] it was 0.128%.

As to `c1cnc(OCc2nnc3n2CCN(CC2CC2)C3)nc1`, the figures for the Percent Effect in experiment [1] and in experiment [2] were 1.75% and 4.75%, respectively.

With `Cc1nn(C)c(C)c1-c1cncc(C2CCN(S(C)(=O)=O)CC2)n1`, the Percent Effect in experiment [1] was -2.63%; in experiment [2], -8.32%.

With `Cc1cnn(CC(C)NCc2ccc(S(C)(=O)=O)cc2)c1` (configuration not stated), the Percent Effect is 1.18% in experiment [1] and -66.9% in experiment [2].

For `N#CC1(C(=O)N2CCN(Cc3cscn3)CC2)CCCC1`, the Percent Effect is -0.171% in experiment [1] and 9.21% in experiment [2].

With `CC(C)c1nc2c(n1C)CCN(CC(=O)Nc1nccs1)C2`, the Percent Effect in experiment [1] is -1.5%; in experiment [2] it was 26%.

For the molecule `COCCC(=O)N1CCC2(CC1)CC(c1ccccc1)CN(C)C2` (configuration not stated), the results for the Percent Effect in experiment [1] and in experiment [2] were -3.3% and 17.5%, respectively.

In the case of `Cn1nc(C2CCCN(Cc3cccc(F)c3)C2)c2nccnc21` (configuration not stated), the Percent Effect in experiment [1] was -0.491%; in experiment [2], 14.8%.

With `O=C(CCC1CCCO1)NCc1ccnc(-n2cccn2)c1` (configuration not stated), the Percent Effect came to 7.84% in experiment [1] and 21.6% in experiment [2].
